# Results: the supplement of paper PMC10849652
# The full data set covers some 7,900 targets. This sample favours those with a hit. About 0.6% of all pairs of compound and target were hits.
# Experiments:
# Test in all cases: log2 fold change, soluble protein after heating vs DMSO (PISA); higher = thermal stabilisation; K562 cells, 10 uM, 30 min; active = over 0.2 and 3.5 SD of the protein, either way, in both replicates (recomputed)
# [1] = compound: CS(=O)(=O)c1ccc(-c2cnc(N)c(C(=O)Nc3ccccc3)n2)cc1
# Method in brief: (§1)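 Soluble protein was defined as the supernatant after 21,000xg for 90 min. It came from K562 cells at 2×10^6 cells/mL given 10 μM compound for 30 min, heated in aliquots for 3 min across 48°C-58°C, pooled, and extracted in PBS with 0.5% NP-40 at 4°C, and was quantified by TMTpro 16plex LC-MS/MS with equalised channel sums. Thermal stability against control samples, from duplicates, is reported as log2 fold change.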
# [2] = compound: C[C@@H](Oc1cc(-c2cnn(C3CCNCC3)c2)cnc1N)c1c(Cl)ccc(F)c1Cl [crizotinib]
# Method in brief: as §1
# [3] = compound: C[C@@H]1COCCN1C2=NC(=NC(=C2)C3(CC3)S(=O)(=O)C)C4=C5C=CNC5=CC=C4
# Method in brief: as §1
# [4] = compound: C[C@H](C1=CC=C(C=C1)C(=O)NC2=C3C=CNC3=NC=C2)N
# Method in brief: as §1
# [5] = compound: C[C@H](Nc1ncnc2nc[nH]c12)c1cc2cccc(Cl)c2c(=O)n1-c1ccccc1 [duvelisib]
# Method in brief: as §1
# [6] = compound: Cc1cc(Nc2cc(CN3CCOCC3)c3nc(C)c(Cc4ccc(Cl)cc4F)n3n2)n[nH]1 [gandotinib]
# Method in brief: as §1
# [7] = compound: Cc1cc(Nc2cc(N3CCN(C)CC3)nc(Sc3ccc(NC(=O)C4CC4)cc3)n2)n[nH]1 [tozasertib]
# Method in brief: as §1
# [8] = compound: Cc1cc(SCc2sc(-c3ccc(C(F)(F)F)cc3)nc2C)ccc1OCC(=O)O
# Method in brief: as §1
# [9] = compound: Cc1ccc(-n2nc(C(C)(C)C)cc2NC(=O)Nc2ccc(OCCN3CCOCC3)c3ccccc23)cc1 [doramapimod]
# Method in brief: as §1
# [10] = compound: Cc1ccc(C(=O)N(CCCN)[C@@H](c2nc3cc(Cl)ccc3c(=O)n2Cc2ccccc2)C(C)C)cc1 [ispinesib]
# Method in brief: as §1
# [11] = compound: Cc1ccc(NC(=O)c2ccc(CN3CC[C@H](N(C)C)C3)c(C(F)(F)F)c2)cc1Nc1nccc(-c2cncnc2)n1 [bafetinib]
# Method in brief: as §1
# [12] = compound: Cc1cccc(CC(=O)N2CCc3c2ccc(-c2cn(C)c4ncnc(N)c24)c3F)n1
# Method in brief: as §1
# [13] = compound: Cc1cn(-c2cc(NC(=O)c3ccc(C)c(Nc4nccc(-c5cccnc5)n4)c3)cc(C(F)(F)F)c2)cn1 [nilotinib]
# Method in brief: as §1
# [14] = compound: Cc1nc(Nc2n[nH]c3c2CN(C(=O)N[C@H](CN(C)C)c2ccccc2)C3(C)C)c2sccc2n1
# Method in brief: as §1
# [15] = compound: Cc1nc(Nc2ncc(C(=O)Nc3c(C)cccc3Cl)s2)cc(N2CCN(CCO)CC2)n1 [dasatinib]
# Method in brief: as §1
# [16] = compound: Cc1ncc(-c2ccnc(Nc3ccc(S(C)(=O)=O)cc3)n2)n1C(C)C
# Method in brief: as §1
# [17] = compound: Cn1cc(-c2ccc3c(c2)CCN3C(=O)Cc2cccc(C(F)(F)F)c2)c2c(N)ncnc21
# Method in brief: as §1
# [18] = compound: Cn1cc(-c2ccc3nnc(C(F)(F)c4ccc5ncccc5c4)n3n2)cn1
# Method in brief: as §1
# [19] = compound: Cn1cncc1[C@@](N)(c1ccc(Cl)cc1)c1ccc2c(c1)c(-c1cccc(Cl)c1)cc(=O)n2C [tipifarnib]
# Method in brief: as §1
# [20] = compound: FC(F)(F)c1ccc(/C=C/c2nc(COc3ccc(CCCCn4ccnn4)cc3)co2)cc1 [mubritinib]
# Method in brief: as §1
# Sequence of UniProt P55957 (P55957 whole entry, looked up): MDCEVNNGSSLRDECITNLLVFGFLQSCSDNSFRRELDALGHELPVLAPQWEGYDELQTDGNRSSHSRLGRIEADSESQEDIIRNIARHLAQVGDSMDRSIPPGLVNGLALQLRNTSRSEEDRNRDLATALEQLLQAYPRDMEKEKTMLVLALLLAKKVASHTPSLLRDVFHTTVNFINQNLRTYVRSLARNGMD
# Sequence of UniProt Q93050 (Q93050 whole entry, looked up): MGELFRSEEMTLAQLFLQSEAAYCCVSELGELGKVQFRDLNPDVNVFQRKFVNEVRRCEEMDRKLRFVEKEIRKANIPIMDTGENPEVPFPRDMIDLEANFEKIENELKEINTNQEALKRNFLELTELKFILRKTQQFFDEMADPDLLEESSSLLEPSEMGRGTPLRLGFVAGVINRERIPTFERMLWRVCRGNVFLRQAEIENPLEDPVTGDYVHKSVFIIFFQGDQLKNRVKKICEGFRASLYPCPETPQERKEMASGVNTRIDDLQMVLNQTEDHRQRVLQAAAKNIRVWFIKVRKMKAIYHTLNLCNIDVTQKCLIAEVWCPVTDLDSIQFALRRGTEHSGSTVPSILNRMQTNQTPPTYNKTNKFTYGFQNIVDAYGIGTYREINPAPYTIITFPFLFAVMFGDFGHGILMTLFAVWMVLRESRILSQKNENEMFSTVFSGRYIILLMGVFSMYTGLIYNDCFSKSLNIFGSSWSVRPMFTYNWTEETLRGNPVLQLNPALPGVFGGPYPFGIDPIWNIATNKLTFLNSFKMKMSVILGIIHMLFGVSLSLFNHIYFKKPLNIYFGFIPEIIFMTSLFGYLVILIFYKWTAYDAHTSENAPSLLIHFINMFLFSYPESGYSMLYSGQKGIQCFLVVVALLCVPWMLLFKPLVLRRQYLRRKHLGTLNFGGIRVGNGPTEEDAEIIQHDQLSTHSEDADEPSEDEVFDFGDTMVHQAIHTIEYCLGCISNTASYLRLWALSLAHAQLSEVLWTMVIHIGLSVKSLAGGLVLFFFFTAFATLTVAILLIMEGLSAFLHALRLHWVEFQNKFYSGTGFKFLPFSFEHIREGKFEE
# Sequence of UniProt Q9BTT0 (Q9BTT0 whole entry, looked up): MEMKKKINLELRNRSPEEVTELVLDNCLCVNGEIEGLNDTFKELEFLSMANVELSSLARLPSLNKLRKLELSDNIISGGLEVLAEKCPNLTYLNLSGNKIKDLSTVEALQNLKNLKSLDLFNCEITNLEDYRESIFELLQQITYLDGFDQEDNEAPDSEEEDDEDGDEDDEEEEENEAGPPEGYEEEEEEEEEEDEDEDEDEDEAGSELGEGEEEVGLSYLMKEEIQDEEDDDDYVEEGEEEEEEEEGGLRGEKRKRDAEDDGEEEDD
# Sequence of UniProt Q9UI12 (Q9UI12 whole entry, looked up): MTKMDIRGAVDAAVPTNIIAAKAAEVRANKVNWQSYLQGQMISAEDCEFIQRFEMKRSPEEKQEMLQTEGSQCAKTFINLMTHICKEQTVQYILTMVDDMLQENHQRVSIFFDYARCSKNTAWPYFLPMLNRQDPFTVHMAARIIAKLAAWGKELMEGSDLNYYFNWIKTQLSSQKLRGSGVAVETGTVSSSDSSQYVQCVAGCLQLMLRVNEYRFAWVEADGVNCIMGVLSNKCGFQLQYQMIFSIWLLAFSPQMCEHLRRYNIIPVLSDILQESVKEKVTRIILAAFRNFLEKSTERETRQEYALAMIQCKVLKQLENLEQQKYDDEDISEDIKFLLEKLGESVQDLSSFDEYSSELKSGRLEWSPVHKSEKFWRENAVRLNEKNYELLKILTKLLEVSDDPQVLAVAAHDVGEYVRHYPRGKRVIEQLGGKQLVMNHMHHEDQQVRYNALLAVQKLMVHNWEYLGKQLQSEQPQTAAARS
# Sequence of UniProt Q6QNY0 (Q6QNY0 whole entry, looked up): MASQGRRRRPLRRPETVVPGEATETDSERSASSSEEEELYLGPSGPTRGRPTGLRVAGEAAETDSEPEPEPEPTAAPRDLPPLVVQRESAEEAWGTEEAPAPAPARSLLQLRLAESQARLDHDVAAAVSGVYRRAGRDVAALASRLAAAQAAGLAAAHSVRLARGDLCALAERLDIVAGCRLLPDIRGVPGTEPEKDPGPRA
# Sequence of UniProt Q13895 (Q13895 whole entry, looked up): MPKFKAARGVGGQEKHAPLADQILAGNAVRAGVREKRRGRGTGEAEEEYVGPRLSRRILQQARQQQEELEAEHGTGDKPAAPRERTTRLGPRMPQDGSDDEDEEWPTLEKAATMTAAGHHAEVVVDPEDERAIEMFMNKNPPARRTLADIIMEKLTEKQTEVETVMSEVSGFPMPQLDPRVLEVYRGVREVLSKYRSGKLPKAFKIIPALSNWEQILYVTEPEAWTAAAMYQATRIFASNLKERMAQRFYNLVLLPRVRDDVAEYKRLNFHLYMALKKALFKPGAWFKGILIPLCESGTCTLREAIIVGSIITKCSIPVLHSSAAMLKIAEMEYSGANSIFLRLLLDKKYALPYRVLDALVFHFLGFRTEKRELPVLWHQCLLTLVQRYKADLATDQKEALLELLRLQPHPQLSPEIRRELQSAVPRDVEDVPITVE
# Sequence of UniProt P98196 (P98196 whole entry, looked up): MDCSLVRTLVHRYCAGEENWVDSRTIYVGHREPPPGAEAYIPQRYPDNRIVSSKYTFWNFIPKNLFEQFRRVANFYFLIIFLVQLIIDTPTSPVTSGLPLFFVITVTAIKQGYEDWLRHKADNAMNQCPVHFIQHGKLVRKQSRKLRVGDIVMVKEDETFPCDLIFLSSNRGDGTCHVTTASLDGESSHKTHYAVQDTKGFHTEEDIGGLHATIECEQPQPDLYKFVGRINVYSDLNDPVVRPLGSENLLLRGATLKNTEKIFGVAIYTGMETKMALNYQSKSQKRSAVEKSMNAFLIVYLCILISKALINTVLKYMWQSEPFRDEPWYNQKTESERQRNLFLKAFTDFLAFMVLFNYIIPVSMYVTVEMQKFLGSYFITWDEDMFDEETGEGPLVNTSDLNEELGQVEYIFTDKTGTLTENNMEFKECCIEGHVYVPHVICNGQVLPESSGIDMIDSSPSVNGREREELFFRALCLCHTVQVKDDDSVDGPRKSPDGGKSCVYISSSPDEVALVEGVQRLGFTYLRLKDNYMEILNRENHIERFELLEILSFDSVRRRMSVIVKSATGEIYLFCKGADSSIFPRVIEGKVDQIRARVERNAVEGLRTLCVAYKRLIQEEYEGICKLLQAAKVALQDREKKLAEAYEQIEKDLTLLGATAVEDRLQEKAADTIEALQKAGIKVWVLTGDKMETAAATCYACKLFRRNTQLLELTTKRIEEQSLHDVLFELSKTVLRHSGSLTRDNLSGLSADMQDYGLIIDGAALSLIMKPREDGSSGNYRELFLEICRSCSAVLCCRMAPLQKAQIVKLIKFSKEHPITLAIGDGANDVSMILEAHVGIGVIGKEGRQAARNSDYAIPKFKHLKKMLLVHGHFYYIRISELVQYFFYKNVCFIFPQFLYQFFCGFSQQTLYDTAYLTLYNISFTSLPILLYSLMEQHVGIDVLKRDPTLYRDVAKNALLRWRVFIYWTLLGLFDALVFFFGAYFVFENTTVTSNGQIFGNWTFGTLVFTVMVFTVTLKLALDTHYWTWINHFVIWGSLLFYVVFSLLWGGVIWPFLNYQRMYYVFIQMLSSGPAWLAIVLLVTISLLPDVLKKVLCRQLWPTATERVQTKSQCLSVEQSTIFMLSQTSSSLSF
# Sequence of UniProt Q00973 (Q00973 whole entry, looked up): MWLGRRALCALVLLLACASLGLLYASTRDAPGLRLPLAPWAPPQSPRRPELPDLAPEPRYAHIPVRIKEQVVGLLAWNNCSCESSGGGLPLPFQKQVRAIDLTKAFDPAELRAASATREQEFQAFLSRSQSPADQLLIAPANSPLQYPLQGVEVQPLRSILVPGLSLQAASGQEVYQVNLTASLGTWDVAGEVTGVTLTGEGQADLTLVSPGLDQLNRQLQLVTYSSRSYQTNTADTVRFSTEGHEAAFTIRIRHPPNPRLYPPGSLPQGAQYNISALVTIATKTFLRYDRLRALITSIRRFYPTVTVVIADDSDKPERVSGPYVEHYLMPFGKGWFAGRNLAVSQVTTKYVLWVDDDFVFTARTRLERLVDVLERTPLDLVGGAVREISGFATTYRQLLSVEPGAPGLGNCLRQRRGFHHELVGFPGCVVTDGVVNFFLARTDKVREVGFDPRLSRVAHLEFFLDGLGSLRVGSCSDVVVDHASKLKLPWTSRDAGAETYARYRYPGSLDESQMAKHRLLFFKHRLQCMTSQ
# Sequence of UniProt Q9UHQ4 (Q9UHQ4 whole entry, looked up): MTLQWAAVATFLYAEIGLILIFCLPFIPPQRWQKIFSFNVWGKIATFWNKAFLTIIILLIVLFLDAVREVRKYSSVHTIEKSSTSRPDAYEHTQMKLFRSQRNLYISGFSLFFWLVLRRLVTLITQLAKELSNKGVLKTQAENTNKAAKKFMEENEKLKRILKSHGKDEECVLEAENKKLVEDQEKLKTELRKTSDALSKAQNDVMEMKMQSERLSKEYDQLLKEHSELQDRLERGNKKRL
# Sequence of UniProt P18085 (P18085 whole entry, looked up): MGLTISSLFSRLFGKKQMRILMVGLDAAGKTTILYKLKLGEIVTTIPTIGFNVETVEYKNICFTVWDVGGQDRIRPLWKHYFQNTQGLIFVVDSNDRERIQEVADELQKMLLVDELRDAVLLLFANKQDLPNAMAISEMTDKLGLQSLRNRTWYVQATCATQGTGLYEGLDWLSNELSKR
# Sequence of UniProt Q16186 (Q16186 whole entry, looked up): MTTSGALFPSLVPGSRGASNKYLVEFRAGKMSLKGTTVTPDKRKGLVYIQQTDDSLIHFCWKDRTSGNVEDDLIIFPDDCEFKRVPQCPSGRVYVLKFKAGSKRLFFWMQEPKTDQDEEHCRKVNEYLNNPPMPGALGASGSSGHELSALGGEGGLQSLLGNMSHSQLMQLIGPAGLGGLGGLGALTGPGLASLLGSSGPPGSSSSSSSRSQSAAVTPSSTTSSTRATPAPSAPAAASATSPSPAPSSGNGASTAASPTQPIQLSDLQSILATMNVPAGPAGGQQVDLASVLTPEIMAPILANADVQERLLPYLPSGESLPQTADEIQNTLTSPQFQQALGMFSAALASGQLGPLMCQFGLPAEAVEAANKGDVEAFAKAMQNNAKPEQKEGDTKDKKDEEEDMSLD
Target,log2 fold change [1],log2 fold change [2],log2 fold change [3],log2 fold change [4],log2 fold change [5],log2 fold change [6],log2 fold change [7],log2 fold change [8],log2 fold change [9],log2 fold change [10],log2 fold change [11],log2 fold change [12],log2 fold change [13],log2 fold change [14],log2 fold change [15],log2 fold change [16],log2 fold change [17],log2 fold change [18],log2 fold change [19],log2 fold change [20]
ANAPC2 (UniProt Q9UJX6),-0.025 (inactive),-0.084 (inactive),0.034 (inactive),0.035 (inactive),0.027 (inactive),-0.044 (inactive),0.012 (inactive),0.028 (inactive),0.022 (inactive),-0.02 (inactive),-0.048 (inactive),0.024 (inactive),-0.004 (inactive),-0.053 (inactive),-0.04 (inactive),0.003 (inactive),-0.005 (inactive),-0.036 (inactive),-0.005 (inactive),0.049 (inactive)
BID isoform 2 (UniProt P55957),0.047 (inactive),0.087 (inactive),0.409 (active),-0.019 (inactive),0.049 (inactive),-0.012 (inactive),-0.012 (inactive),-0.003 (inactive),-0.013 (inactive),0.022 (inactive),-0.035 (inactive),-0.071 (inactive),0.019 (inactive),-0.006 (inactive),0.018 (inactive),0.005 (inactive),0.038 (inactive),0.007 (inactive),-0.079 (inactive),0.044 (inactive)
ANP32E (UniProt Q9BTT0),-0.021 (inactive),0.055 (inactive),0.12 (inactive),-0.16 (inactive),0.036 (inactive),-0.082 (inactive),0.096 (inactive),0.026 (inactive),-0.014 (inactive),0.002 (inactive),0.04 (inactive),0.146 (inactive),-0.061 (inactive),-0.123 (inactive),0.053 (inactive),-0.104 (inactive),0.013 (inactive),0.027 (inactive),0.001 (inactive),-0.047 (inactive)
ARFGAP1 (UniProt Q8N6T3),0.009 (inactive),0.094 (inactive),0.048 (inactive),-0.016 (inactive),-0.011 (inactive),-0.038 (inactive),0.138 (inactive),0.047 (inactive),-0.13 (inactive),0.008 (inactive),-0.041 (inactive),-0.009 (inactive),-0.015 (inactive),-0.193 (inactive),-0.097 (inactive),-0.004 (inactive),-0.003 (inactive),0.008 (inactive),-0.036 (inactive),-0.022 (inactive)
BCAP29 isoform 2 (UniProt Q9UHQ4),-0.015 (inactive),-0.028 (inactive),0.061 (inactive),-0.005 (inactive),-0.006 (inactive),0.037 (inactive),-0.019 (inactive),-0.079 (inactive),-0.024 (inactive),-0.245 (active),-0.159 (inactive),-0.027 (inactive),-0.002 (inactive),0.035 (inactive),0.154 (inactive),-0.018 (inactive),0 (inactive),0.04 (inactive),0.058 (inactive),0.02 (inactive)
ARF4 (UniProt P18085),0.057 (inactive),0.081 (inactive),0.122 (inactive),-0.018 (inactive),0.081 (inactive),-0.074 (inactive),-0.021 (inactive),0.017 (inactive),-0.034 (inactive),0.254 (active),0.113 (inactive),0.01 (inactive),-0.056 (inactive),0.015 (inactive),-0.053 (inactive),0.088 (inactive),0.052 (inactive),0.038 (inactive),-0.061 (inactive),0.02 (inactive)
ACBD6 (UniProt Q9BR61),0.386 (active),-0.36 (inactive),-0.041 (inactive),0.075 (inactive),-0.026 (inactive),0.076 (inactive),0.032 (inactive),0.082 (inactive),-0.048 (inactive),-0.14 (inactive),-0.058 (inactive),0.063 (inactive),0.017 (inactive),-0.085 (inactive),-0.23 (inactive),0.057 (inactive),-0.053 (inactive),0.056 (inactive),-0.072 (inactive),-0.085 (inactive)
ATP11A (UniProt P98196),0.017 (inactive),0.042 (inactive),0.032 (inactive),-0.103 (inactive),-0.025 (inactive),0.027 (inactive),-0.017 (inactive),-0.055 (inactive),0.018 (inactive),0.092 (inactive),-0.028 (inactive),-0.002 (inactive),0.113 (inactive),-0.012 (inactive),-0.01 (inactive),0.029 (inactive),-0.006 (inactive),0.01 (inactive),0.051 (inactive),0.056 (inactive)
ATP6V0A1 isoform 3 (UniProt Q93050),-0.041 (inactive),-0.349 (inactive),-0.27 (inactive),0.225 (inactive),-0.093 (inactive),0.094 (inactive),0.073 (inactive),0.144 (inactive),0.152 (inactive),-0.446 (active),-0.12 (inactive),0.153 (inactive),-0.026 (inactive),-0.029 (inactive),0.018 (inactive),-0.079 (inactive),-0.097 (inactive),-0.098 (inactive),0.038 (inactive),-0.026 (inactive)
B4GALNT1 (UniProt Q00973),0.198 (inactive),0.014 (inactive),-0.003 (inactive),-0.019 (inactive),0.06 (inactive),-0.077 (inactive),-0.003 (inactive),0.12 (inactive),0.065 (inactive),-0.077 (inactive),0.141 (inactive),-0.042 (inactive),0.083 (inactive),0.012 (inactive),0.076 (inactive),-0.125 (inactive),-0.128 (inactive),0.036 (inactive),0.025 (inactive),0.015 (inactive)
ADRM1 (UniProt Q16186),0.006 (inactive),-0.109 (inactive),-0.028 (inactive),0.138 (inactive),-0.036 (inactive),-0.056 (inactive),-0.028 (inactive),0.069 (inactive),0.041 (inactive),-0.05 (inactive),0.238 (active),0.072 (inactive),0.028 (inactive),0.063 (inactive),-0.036 (inactive),0.006 (inactive),-0.061 (inactive),-0.003 (inactive),0.01 (inactive),-0.006 (inactive)
ALDH6A1 (UniProt Q02252),-0.008 (inactive),0.042 (inactive),0.109 (inactive),0.009 (inactive),0.106 (inactive),-0.057 (inactive),-0.054 (inactive),0.008 (inactive),0.033 (inactive),-0.042 (inactive),-0.045 (inactive),-0.103 (inactive),-0.003 (inactive),0.018 (inactive),-0.204 (inactive),-0.015 (inactive),-0.019 (inactive),-0.019 (inactive),0.01 (inactive),-0.528 (active)
ATP6V1H (UniProt Q9UI12),-0.045 (inactive),-0.199 (inactive),0.019 (inactive),0.003 (inactive),0.018 (inactive),0.021 (inactive),0.06 (inactive),0.014 (inactive),0.038 (inactive),-0.089 (inactive),-0.057 (inactive),0.037 (inactive),-0.015 (inactive),-0.016 (inactive),-0.029 (inactive),0.049 (inactive),0.025 (inactive),-0.013 (inactive),-0.01 (inactive),0.098 (inactive)
BLOC1S3 (UniProt Q6QNY0),-0.001 (inactive),0.014 (inactive),0.116 (inactive),0.065 (inactive),0.068 (inactive),-0.132 (inactive),-0.012 (inactive),-0.052 (inactive),-0.038 (inactive),0.012 (inactive),-0.02 (inactive),0.006 (inactive),-0.067 (inactive),0.031 (inactive),-0.051 (inactive),-0.022 (inactive),0.017 (inactive),0.078 (inactive),-0.103 (inactive),-0.027 (inactive)
BYSL (UniProt Q13895),-0.003 (inactive),-0.049 (inactive),0 (inactive),0.05 (inactive),-0.041 (inactive),-0.012 (inactive),0.1 (inactive),0.135 (inactive),0.037 (inactive),-0.094 (inactive),0.118 (inactive),0.034 (inactive),-0.131 (inactive),0.163 (inactive),-0.082 (inactive),0.064 (inactive),-0.05 (inactive),-0.003 (inactive),-0.063 (inactive),0.062 (inactive)
